Compounds without any hit were thinned out: in the full panel of roughly 83,000, 20% have a hit.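 Cell lines were cultured in 96-well plates, exposed to a single compound concentration, and assessed for percent growth 48 hours later.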 The source made the active and inactive calls. Rule for the calls: active = growth percent below 10; inactive = the rest.
Experiments:
Assay in all cases: NCI-60 one-dose screen, 48 h (100 = growth as untreated, 0 = no growth, -100 = all killed)
Details in all cases: 10 µM unless noted
NCI-H23 lung = system: NCI-H23 lung
NCI-H226 lung = system: NCI-H226 lung
NCI-H322M lung = system: NCI-H322M lung
HOP-62 NSCLC = system: HOP-62 NSCLC
NCI-H460 lung = system: NCI-H460 lung
A549/ATCC NSCLC = system: A549/ATCC NSCLC
786-0 renal = system: 786-0 renal
COLO 205 colon = system: COLO 205 colon
DU-145 prostate = system: DU-145 prostate
K-562 leukemia = system: K-562 leukemia
MALME-3M melanoma = system: MALME-3M melanoma
MDA-MB-231 breast = system: MDA-MB-231 breast
RXF 393 renal = system: RXF 393 renal
SF-268 CNS = system: SF-268 CNS
SF-295 CNS = system: SF-295 CNS
SF-539 CNS = system: SF-539 CNS
UACC-257 melanoma = system: UACC-257 melanoma
M14 melanoma = system: M14 melanoma

Measured: growth

COc1ccc2cn3c4ccc(O)cc4[nH]c(=O)c3c2c1
inactive: NCI-H23 lung 25.3% | NCI-H226 lung 54.7% | NCI-H322M lung 41% | HOP-62 NSCLC 25.8% | A549/ATCC NSCLC 19.3% | 786-0 renal 24.1% | DU-145 prostate 11.5% | K-562 leukemia 13.2% | MALME-3M melanoma 41.2% | MDA-MB-231 breast 23.2% | SF-268 CNS 21% | UACC-257 melanoma 50.1%
active: NCI-H460 lung -48.7% | COLO 205 colon -7.26% | RXF 393 renal 2.52% | SF-295 CNS 0.201% | SF-539 CNS -9.1% | M14 melanoma -2.73%

O=C(Nc1ccc(-n2cc(-c3ccncc3)c(-c3ccc(Cl)c(O)c3)n2)cc1)c1cc(Cl)cc(Cl)c1
active: 786-0 renal -39% | RXF 393 renal -69% | SF-295 CNS -61.6% | M14 melanoma -49.1%
inactive: NCI-H23 lung 60.3% | NCI-H226 lung 111% | NCI-H322M lung 60.4% | HOP-62 NSCLC 22.2% | NCI-H460 lung 14.1% | A549/ATCC NSCLC 41.4% | COLO 205 colon 72.9% | DU-145 prostate 72.8% | K-562 leukemia 13.9% | MALME-3M melanoma 24.7% | MDA-MB-231 breast 24.2% | SF-268 CNS 74.5% | SF-539 CNS 26% | UACC-257 melanoma 54.7%

COc1ccc(-c2nnc(SCC(=O)Nc3ccc(C(=O)/C=C/c4cc(OC)c(OC)c(OC)c4)cc3)n2-c2ccccc2)cc1OC
inactive: NCI-H322M lung 34.5% [100 µM] | NCI-H460 lung 11% [100 µM] | COLO 205 colon 30.3% [100 µM] | K-562 leukemia 31.4% [100 µM] | UACC-257 melanoma 22.1% [100 µM]
active: NCI-H23 lung -66.5% [100 µM] | NCI-H226 lung -15% [100 µM] | HOP-62 NSCLC -31.4% [100 µM] | A549/ATCC NSCLC -28.4% [100 µM] | 786-0 renal -54.9% [100 µM] | DU-145 prostate -29.4% [100 µM] | MALME-3M melanoma -33.4% [100 µM] | MDA-MB-231 breast -44.6% [100 µM] | RXF 393 renal -24.7% [100 µM] | SF-268 CNS -52.2% [100 µM] | SF-295 CNS -86.2% [100 µM] | SF-539 CNS 1.43% [100 µM] | M14 melanoma 1.87% [100 µM]

CCn1cnc(C[C@H](NC(=O)[C@@H](NC(=O)Nc2cc(C(F)(F)F)cc(C(F)(F)F)c2)C(C)(C)C)C(=O)OC)c1
active: NCI-H23 lung -84.2% [100 µM] | NCI-H226 lung -49.5% [100 µM] | NCI-H322M lung -96.3% [100 µM] | HOP-62 NSCLC -95.5% [100 µM] | NCI-H460 lung -57.2% [100 µM] | A549/ATCC NSCLC -80.1% [100 µM] | 786-0 renal -83.9% [100 µM] | COLO 205 colon -80% [100 µM] | DU-145 prostate -95.1% [100 µM] | K-562 leukemia -47% [100 µM] | MALME-3M melanoma -82.5% [100 µM] | MDA-MB-231 breast -93.6% [100 µM] | RXF 393 renal -83.7% [100 µM] | SF-268 CNS -89.2% [100 µM] | SF-295 CNS -88.6% [100 µM] | SF-539 CNS -93.4% [100 µM] | UACC-257 melanoma -96.2% [100 µM] | M14 melanoma -90.8% [100 µM]

CCCCCCCCCC[N+](C)(C)N
inactive: NCI-H23 lung 104% | NCI-H226 lung 92.3% | NCI-H322M lung 97.7% | HOP-62 NSCLC 95.8% | NCI-H460 lung 111% | A549/ATCC NSCLC 97.6% | 786-0 renal 81.9% | COLO 205 colon 100% | DU-145 prostate 111% | K-562 leukemia 71.6% | MALME-3M melanoma 95% | MDA-MB-231 breast 101% | RXF 393 renal 81.8% | SF-268 CNS 98.6% | SF-295 CNS 98.4% | SF-539 CNS 89.1% | UACC-257 melanoma 94.7% | M14 melanoma 105%

CC(O)CN(CC(C)O)N(CC(C)O)CC(C)O (centres undefined)
inactive: NCI-H23 lung 108% | NCI-H226 lung 97.5% | NCI-H322M lung 107% | HOP-62 NSCLC 101% | NCI-H460 lung 106% | A549/ATCC NSCLC 95.5% | 786-0 renal 99.5% | COLO 205 colon 109% | DU-145 prostate 111% | K-562 leukemia 108% | MALME-3M melanoma 108% | MDA-MB-231 breast 105% | RXF 393 renal 105% | SF-268 CNS 110% | SF-295 CNS 101% | SF-539 CNS 105% | UACC-257 melanoma 90.5% | M14 melanoma 100%

CCOc1ccc(N(C)c2ccc(/C=C/C3=[N+](C)c4ccccc4C3(C)C)cc2)cc1
inactive: NCI-H226 lung 54.2% | NCI-H322M lung 57% | HOP-62 NSCLC 12.3% | RXF 393 renal 35.8% | SF-539 CNS 30.5%
active: NCI-H23 lung 4.67% | NCI-H460 lung -50% | A549/ATCC NSCLC 9.51% | 786-0 renal 2.71% | COLO 205 colon -77% | DU-145 prostate -3.68% | K-562 leukemia 8.09% | MALME-3M melanoma -73.8% | MDA-MB-231 breast -56.2% | SF-268 CNS -78.9% | SF-295 CNS -2.2% | UACC-257 melanoma -16.4% | M14 melanoma 6.52%

Nc1nc2cc(O)ccc2n2cc3c(F)cccc3c12
inactive: NCI-H23 lung 40.9% | NCI-H226 lung 54.8% | NCI-H322M lung 32.5% | HOP-62 NSCLC 24.9% | A549/ATCC NSCLC 22.6% | 786-0 renal 27.6% | COLO 205 colon 55.1% | DU-145 prostate 33.4% | K-562 leukemia 29.4% | MALME-3M melanoma 33.3% | MDA-MB-231 breast 38.8% | SF-268 CNS 19.1% | SF-295 CNS 11.9% | SF-539 CNS 13.7% | UACC-257 melanoma 50.9% | M14 melanoma 23%
active: NCI-H460 lung 2.35% | RXF 393 renal 5.51%
